The structures appear in SMILES notation. Activity calls are given as the source filed them. How the source made its calls: active means hit-call score of the fitted dose curve at least 0.9, where 1 is the maximum; inactive means score below 0.9.

Read-out in one assay: Cyclin D1 (CCND1), CCND1 (gene 595)
As to the kind of experiment: LTEA_HepaRG_CCND1: Life Technologies and Expression Analysis (LTEA) Assay for Cyclin D1 (CCND1) using HepaRG (AID 2283451).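 On AC50: differentiated human HepaRG liver cells in serum-free induction medium; TaqMan qRT-PCR transcript level normalised to ACTB GAPDH and POLR2A housekeeping genes.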 To be noted: mRNA level, 48 h; actives raise or lower the signal. Put shortly:
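Expression change is measured by qRT-PCR in HepaRG cells after 48 h treatment across eight concentrations topping at 100 uM, with duplicate wells and DMSO (0.5%) serving as baseline for bidirectional fitting.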
Take `COc1cccc(C(=O)NN(C(=O)c2cc(C)cc(C)c2)C(C)(C)C)c1C`: the outcome was inactive.

Consider `O=C(O)c1cc(Oc2ccc(C(F)(F)F)cc2Cl)ccc1[N+](=O)[O-]`, for which the compound was classed as inactive.

As to `Cc1cc(C2CC2)nc(Nc2ccccc2)n1`, the compound was called inactive.

As to `CNC(=O)Oc1cccc2c1OC(C)(C)O2`, the call was inactive.

Turning to `CC(C1CC1)C(O)(Cn1cncn1)c1ccc(Cl)cc1` (stereo not given), the call was inactive.

`CSc1nnc(C(C)(C)C)c(=O)n1N`: the outcome was inactive.

For the compound `CCCOCC(=Nc1ccc(Cl)cc1C(F)(F)F)n1ccnc1`, the compound was classed as inactive.

With `COP(=O)(NC(C)=O)SC` (stereo not given), the compound was classed as inactive.

On to `CCOC(=O)COc1cc(-c2nn(C)c(OC(F)F)c2Cl)c(F)cc1Cl`, for which the result was inactive.

Regarding `CN(C)C(=O)Nc1cccc(C(F)(F)F)c1`, the outcome was inactive.

Take `Nc1nc(N)nc(NC2CC2)n1`: the result was inactive.

For the compound `CN(C)NC(=O)CCC(=O)O`, the compound was called inactive.

With `CNC(=O)ON=C(SC)C(=O)N(C)C`, the compound was classed as inactive.

Consider `CCc1cccc(C)c1N(C(=O)CCl)C(C)COC` (stereo not given), for which the compound was called inactive.

For `CCOP(=S)(OCC)Oc1ccc2c(C)c(Cl)c(=O)oc2c1`, the outcome was inactive.

In the case of `CNc1cnn(-c2cccc(C(F)(F)F)c2)c(=O)c1Cl`, the compound was called inactive.

Consider `CC(C)[C@H](C(=O)O[C@H](C#N)c1cccc(Oc2ccccc2)c1)c1ccc(Cl)cc1`, for which the compound was called inactive.

As for `COc1ccc(C(=CC(=O)N2CCOCC2)c2ccc(Cl)cc2)cc1OC`, the call was inactive.

`CCOP(=O)(NC(C)C)Oc1ccc(SC)c(C)c1` (stereo not given): the compound was called inactive.

In the case of `CSc1nc(NC(C)C)nc(NC(C)C)n1`, the compound was called inactive.

With `CC1(C(=O)Nc2ccc(O)c(Cl)c2Cl)CCCCC1`, the compound was classed as inactive.

On to `CCNc1nc(Cl)nc(NC(C)(C)C#N)n1`, for which the result was inactive.

For the compound `CNC(=O)ON=C(C)SC`, the call was inactive.

As for `Nc1c(Cl)cc([N+](=O)[O-])cc1Cl`, the AC50 is 50 µM (active).

`CC(COc1ccc(Oc2ccccc2)cc1)Oc1ccccn1` (stereo not given): the compound was classed as inactive.

In the case of `C#CC(C)(C)NC(=O)c1cc(Cl)cc(Cl)c1`, the compound was called inactive.

Consider `CCCSP(=O)(OCC)Oc1ccc(Br)cc1Cl` (stereo not given), for which the call was inactive.

Regarding `FC(F)C(F)(F)OCC(Cn1cncn1)c1ccc(Cl)cc1Cl` (stereo not given), the AC50 is 97.3 µM (active).

As for `C[Si](Cn1cncn1)(c1ccc(F)cc1)c1ccc(F)cc1`, the AC50 is 40.3 µM (active).

With `CCOP(=S)(OCC)Oc1cc(C)nc(C(C)C)n1`, the result was inactive.

Consider `CCCCN(CC)c1c([N+](=O)[O-])cc(C(F)(F)F)cc1[N+](=O)[O-]`, for which the outcome was inactive.

Regarding `C#CCC1=C(C)C(OC(=O)C2C(C=C(C)C)C2(C)C)CC1=O` (stereo not given), the compound was called inactive.

`CCOP(=S)(OCC)Oc1ccc([N+](=O)[O-])cc1`: the call was inactive.

With `CCCSP(=O)(OCC)SCCC`, the compound was classed as inactive.

In the case of `Cc1ccn2nc(S(=O)(=O)Nc3c(F)cccc3F)nc2n1`, the compound was classed as inactive.

Read-out in a further assay: catalase (CAT), CAT (gene 847)
As to the kind of experiment: LTEA_HepaRG_CAT: Life Technologies and Expression Analysis (LTEA) Assay for catalase (CAT) using HepaRG (AID 2283452).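 On AC50: TaqMan qRT-PCR signal normalized to ACTB GAPDH and POLR2A housekeeping genes.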 The note with it: mRNA level, 48 h; actives raise or lower the signal. In outline:
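HepaRG cells in serum-free induction medium, 0.5% DMSO vehicle, exposed 48 h in duplicate over 8 half-log concentrations from 100 uM. CAT mRNA measured by qRT-PCR, normalized to ACTB, GAPDH, POLR2A; bidirectional fit versus DMSO.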
Turning to `COc1cccc(C(=O)NN(C(=O)c2cc(C)cc(C)c2)C(C)(C)C)c1C`, the result was inactive.

On to `O=C(O)c1cc(Oc2ccc(C(F)(F)F)cc2Cl)ccc1[N+](=O)[O-]`, for which the compound was classed as inactive.

Regarding `Cc1cc(C2CC2)nc(Nc2ccccc2)n1`, the compound was called inactive.

For the compound `CNC(=O)Oc1cccc2c1OC(C)(C)O2`, the compound was called inactive.

Turning to `CC(C1CC1)C(O)(Cn1cncn1)c1ccc(Cl)cc1` (stereo not given), the outcome was inactive.

On to `CSc1nnc(C(C)(C)C)c(=O)n1N`, for which the compound was classed as inactive.

For `CCCOCC(=Nc1ccc(Cl)cc1C(F)(F)F)n1ccnc1`, the AC50 was 37.6 µM (active).

As for `COP(=O)(NC(C)=O)SC` (stereo not given), the result was inactive.

Take `CCOC(=O)COc1cc(-c2nn(C)c(OC(F)F)c2Cl)c(F)cc1Cl`: the call was inactive.

Turning to `CN(C)C(=O)Nc1cccc(C(F)(F)F)c1`, the call was inactive.

As for `Nc1nc(N)nc(NC2CC2)n1`, the result was inactive.

With `CN(C)NC(=O)CCC(=O)O`, the call was inactive.

With `CNC(=O)ON=C(SC)C(=O)N(C)C`, the call was inactive.

Consider `CCc1cccc(C)c1N(C(=O)CCl)C(C)COC` (stereo not given), for which the call was inactive.

For the compound `CCOP(=S)(OCC)Oc1ccc2c(C)c(Cl)c(=O)oc2c1`, the compound was called inactive.

For the compound `CNc1cnn(-c2cccc(C(F)(F)F)c2)c(=O)c1Cl`, the result was inactive.

For the compound `CC(C)[C@H](C(=O)O[C@H](C#N)c1cccc(Oc2ccccc2)c1)c1ccc(Cl)cc1`, the result was inactive.

On to `COc1ccc(C(=CC(=O)N2CCOCC2)c2ccc(Cl)cc2)cc1OC`, for which the call was inactive.

`CCOP(=O)(NC(C)C)Oc1ccc(SC)c(C)c1` (stereo not given): the outcome was inactive.

As for `CSc1nc(NC(C)C)nc(NC(C)C)n1`, the AC50 was 50 µM (active).

With `CC1(C(=O)Nc2ccc(O)c(Cl)c2Cl)CCCCC1`, the result was inactive.

Take `CCNc1nc(Cl)nc(NC(C)(C)C#N)n1`: the compound was called inactive.

Regarding `CNC(=O)ON=C(C)SC`, the outcome was inactive.

As for `Nc1c(Cl)cc([N+](=O)[O-])cc1Cl`, the AC50 was 41.4 µM (active).

With `CC(COc1ccc(Oc2ccccc2)cc1)Oc1ccccn1` (stereo not given), the result was inactive.

For the compound `C#CC(C)(C)NC(=O)c1cc(Cl)cc(Cl)c1`, the result was inactive.

As for `CCCSP(=O)(OCC)Oc1ccc(Br)cc1Cl` (stereo not given), the call was inactive.

As for `FC(F)C(F)(F)OCC(Cn1cncn1)c1ccc(Cl)cc1Cl` (stereo not given), the AC50 was 49.8 µM (active).

For `C[Si](Cn1cncn1)(c1ccc(F)cc1)c1ccc(F)cc1`, the AC50 was 50 µM (active).

As to `CCOP(=S)(OCC)Oc1cc(C)nc(C(C)C)n1`, the compound was classed as inactive.

With `CCCCN(CC)c1c([N+](=O)[O-])cc(C(F)(F)F)cc1[N+](=O)[O-]`, the result was inactive.

For `C#CCC1=C(C)C(OC(=O)C2C(C=C(C)C)C2(C)C)CC1=O` (stereo not given), the compound was called inactive.

Take `CCOP(=S)(OCC)Oc1ccc([N+](=O)[O-])cc1`: the result was inactive.

For the compound `CCCSP(=O)(OCC)SCCC`, the outcome was inactive.

`Cc1ccn2nc(S(=O)(=O)Nc3c(F)cccc3F)nc2n1`: the compound was classed as inactive.

The AC50 is the concentration giving half of the maximal activity seen.

For the origin of these results see PubChem BioAssay (EPA / NIEHS).
